The values below come from paper PMC7862700, “An all-to-all approach to the identification of sequence-specific readers for epigenetic DNA modifications on cytosine”.

Holding throughout (assay): DAPPL (digital affinity profiling via proximity ligation, sequencing); 10 mM Tris-HCl pH 7.5, 50 mM NaCl, 1 mM DTT, 4% glycerol, room temperature, 30 min; GST-TFs on glutathione beads, 16-mer random dsDNA library, 0.1% formaldehyde crosslink after washing; high values mean tight binding
Holding throughout (conditions): protein: recombinant; tags: N-terminal GST; dsDNA, one strand shown

One assay addresses T1, ERF (Homo sapiens, UniProt P50548 1-548).
T1 sequence: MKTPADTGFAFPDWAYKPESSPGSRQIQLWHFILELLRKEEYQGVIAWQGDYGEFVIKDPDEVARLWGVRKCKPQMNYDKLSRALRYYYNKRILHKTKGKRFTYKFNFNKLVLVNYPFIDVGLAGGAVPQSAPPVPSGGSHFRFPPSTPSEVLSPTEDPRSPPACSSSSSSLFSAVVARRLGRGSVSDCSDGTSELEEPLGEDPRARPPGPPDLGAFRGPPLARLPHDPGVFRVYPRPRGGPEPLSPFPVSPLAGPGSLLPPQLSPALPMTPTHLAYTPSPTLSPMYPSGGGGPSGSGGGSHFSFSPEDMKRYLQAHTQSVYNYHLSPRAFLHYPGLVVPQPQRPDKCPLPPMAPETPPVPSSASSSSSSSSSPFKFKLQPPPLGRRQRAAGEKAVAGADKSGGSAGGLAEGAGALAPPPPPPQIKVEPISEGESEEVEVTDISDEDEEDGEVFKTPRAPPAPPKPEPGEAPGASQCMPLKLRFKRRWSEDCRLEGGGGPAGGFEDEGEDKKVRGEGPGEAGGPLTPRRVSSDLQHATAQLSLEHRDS
The gist of the method:
(§1)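 Pools were built from human transcription factors expressed in yeast as GST fusions, captured on glutathione beads and DNA-barcoded, along with a tag-only sample. Incubation with 200 nmole of a 16-mer random double-stranded DNA library lasted 30 min at room temperature in Tris/NaCl/DTT/glycerol buffer, and was followed by washing, 0.1% formaldehyde crosslinking, proximity ligation, PCR amplification and Illumina NextSeq500 sequencing. Binding signal is the quotient of each hexamer's read frequency for a factor and its frequency for the tag-only sample.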

For the next assay, the target named is T2, ETV3L (Homo sapiens, UniProt Q6ZN32 1-361).
T2 sequence: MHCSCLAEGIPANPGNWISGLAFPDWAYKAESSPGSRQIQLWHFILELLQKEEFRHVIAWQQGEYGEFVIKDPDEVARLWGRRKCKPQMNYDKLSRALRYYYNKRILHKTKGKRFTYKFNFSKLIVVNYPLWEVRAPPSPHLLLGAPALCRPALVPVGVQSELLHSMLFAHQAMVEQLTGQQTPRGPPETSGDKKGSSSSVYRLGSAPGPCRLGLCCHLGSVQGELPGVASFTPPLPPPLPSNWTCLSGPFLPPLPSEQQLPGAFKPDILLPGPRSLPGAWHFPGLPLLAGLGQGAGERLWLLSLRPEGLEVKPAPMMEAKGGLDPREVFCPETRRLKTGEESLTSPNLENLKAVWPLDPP
Summed up: as §1

Another assay addresses T3, ETS2 (Homo sapiens, UniProt P15036 1-469).
T3 sequence: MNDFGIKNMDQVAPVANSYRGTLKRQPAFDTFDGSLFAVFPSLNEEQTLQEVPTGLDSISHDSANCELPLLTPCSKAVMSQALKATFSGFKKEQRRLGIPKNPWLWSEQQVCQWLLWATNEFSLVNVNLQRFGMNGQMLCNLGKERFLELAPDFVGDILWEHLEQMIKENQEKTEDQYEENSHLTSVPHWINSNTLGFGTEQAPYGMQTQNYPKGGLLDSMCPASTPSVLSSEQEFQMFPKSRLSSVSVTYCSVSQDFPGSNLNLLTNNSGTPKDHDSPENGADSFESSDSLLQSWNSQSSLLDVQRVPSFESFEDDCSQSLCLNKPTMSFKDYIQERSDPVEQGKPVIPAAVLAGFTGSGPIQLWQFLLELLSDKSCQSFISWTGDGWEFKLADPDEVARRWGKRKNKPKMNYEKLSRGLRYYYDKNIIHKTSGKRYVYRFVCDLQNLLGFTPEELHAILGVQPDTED
Summed up:
as §1

A further assay has as its target T4, SPDEF (Homo sapiens, UniProt O95238 1-335).
T4 sequence: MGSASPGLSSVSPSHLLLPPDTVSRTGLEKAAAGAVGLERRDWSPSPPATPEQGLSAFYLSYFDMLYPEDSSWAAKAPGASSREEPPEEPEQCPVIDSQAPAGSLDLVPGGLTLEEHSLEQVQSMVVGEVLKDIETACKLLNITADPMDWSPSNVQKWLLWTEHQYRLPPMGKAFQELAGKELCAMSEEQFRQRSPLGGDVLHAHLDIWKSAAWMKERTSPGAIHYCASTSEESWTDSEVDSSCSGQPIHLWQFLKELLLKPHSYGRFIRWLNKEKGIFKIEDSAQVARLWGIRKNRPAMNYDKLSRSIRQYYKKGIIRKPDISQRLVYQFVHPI
The gist of the method: as §1

A further assay deals with T5, ETV7 (Homo sapiens, UniProt Q9Y603 1-341).
T5 sequence: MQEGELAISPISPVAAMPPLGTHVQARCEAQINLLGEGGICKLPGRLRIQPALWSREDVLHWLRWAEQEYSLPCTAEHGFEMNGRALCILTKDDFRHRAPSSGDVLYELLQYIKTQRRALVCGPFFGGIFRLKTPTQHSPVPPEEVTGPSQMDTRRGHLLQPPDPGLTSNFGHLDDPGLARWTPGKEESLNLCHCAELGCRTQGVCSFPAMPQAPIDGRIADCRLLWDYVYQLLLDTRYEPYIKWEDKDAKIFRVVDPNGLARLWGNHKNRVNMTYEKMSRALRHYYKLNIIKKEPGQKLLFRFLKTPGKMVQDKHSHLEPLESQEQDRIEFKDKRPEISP
The gist of the method: as §1

Another assay concerns the target T6, ELF5 (Homo sapiens, UniProt Q9UKW6-2 1-255).
T6 sequence: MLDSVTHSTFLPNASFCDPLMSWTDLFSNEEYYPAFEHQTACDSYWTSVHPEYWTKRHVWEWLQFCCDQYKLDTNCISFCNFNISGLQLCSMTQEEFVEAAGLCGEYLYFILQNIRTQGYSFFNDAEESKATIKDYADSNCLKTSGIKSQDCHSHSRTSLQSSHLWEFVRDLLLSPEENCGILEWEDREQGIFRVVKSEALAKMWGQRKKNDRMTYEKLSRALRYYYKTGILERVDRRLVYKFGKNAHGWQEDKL
Summed up: as §1

The target of a further assay is T7, ETV3 (Homo sapiens, UniProt P41162-2 1-143).
T7 sequence: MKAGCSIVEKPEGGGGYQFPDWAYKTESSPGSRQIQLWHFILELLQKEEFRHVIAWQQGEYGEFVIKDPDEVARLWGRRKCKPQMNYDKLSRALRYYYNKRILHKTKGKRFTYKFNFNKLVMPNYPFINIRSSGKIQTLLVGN
Summed up: as §1

For another assay, the target named is ETV6 (Homo sapiens, UniProt P41212 1-452). The gist of the method: as §1
ETV6, sequence (P41212 whole entry): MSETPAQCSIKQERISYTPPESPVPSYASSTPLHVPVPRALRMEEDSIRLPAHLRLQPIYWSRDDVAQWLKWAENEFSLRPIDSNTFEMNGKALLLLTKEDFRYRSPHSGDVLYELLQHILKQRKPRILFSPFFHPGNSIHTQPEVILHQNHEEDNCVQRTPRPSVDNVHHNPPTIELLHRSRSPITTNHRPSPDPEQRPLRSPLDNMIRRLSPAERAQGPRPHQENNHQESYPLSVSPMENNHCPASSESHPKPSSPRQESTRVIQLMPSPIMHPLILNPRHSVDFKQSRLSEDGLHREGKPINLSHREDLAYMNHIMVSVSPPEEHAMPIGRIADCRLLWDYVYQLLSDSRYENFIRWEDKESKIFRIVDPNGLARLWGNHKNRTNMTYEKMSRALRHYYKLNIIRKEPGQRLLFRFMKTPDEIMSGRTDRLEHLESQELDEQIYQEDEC

For the sequence AATCTA, the binding signal with ERF is 1.25 fold enrichment (6-mer frequency, TF over GST control); in the assay with ETV3L, 1.08 fold enrichment (6-mer frequency, TF over GST control); with ETS2 it was 1.16 fold enrichment (6-mer frequency, TF over GST control); with SPDEF, 1.02 fold enrichment (6-mer frequency, TF over GST control); with ETV7, 1.13 fold enrichment (6-mer frequency, TF over GST control); with ELF5, 1.1 fold enrichment (6-mer frequency, TF over GST control). Also, the binding signal with ETV3 is 1.05 fold enrichment (6-mer frequency, TF over GST control); in the assay with ETV6 it was 1.09 fold enrichment (6-mer frequency, TF over GST control).

On to AATCTC, for which the binding signal is 1.27 fold enrichment (6-mer frequency, TF over GST control) with ERF; 1.15 fold enrichment (6-mer frequency, TF over GST control) with ETV3L; 1.19 fold enrichment (6-mer frequency, TF over GST control) in the assay with ETS2; 1.14 fold enrichment (6-mer frequency, TF over GST control) with SPDEF; 1.2 fold enrichment (6-mer frequency, TF over GST control) in the assay with ETV7; 1.29 fold enrichment (6-mer frequency, TF over GST control) with ELF5. Further, the binding signal was 1.2 fold enrichment (6-mer frequency, TF over GST control) in the assay with ETV3 and 1.26 fold enrichment (6-mer frequency, TF over GST control) with ETV6.

Take ATCTAG: the binding signal with ERF was 1.18 fold enrichment (6-mer frequency, TF over GST control); with ETV3L it was 1.08 fold enrichment (6-mer frequency, TF over GST control); in the assay with ETS2, 1.11 fold enrichment (6-mer frequency, TF over GST control); with SPDEF it was 1.03 fold enrichment (6-mer frequency, TF over GST control); in the assay with ETV7 it was 1.19 fold enrichment (6-mer frequency, TF over GST control); with ELF5, 1.1 fold enrichment (6-mer frequency, TF over GST control). Besides, the binding signal with ETV3 is 1.07 fold enrichment (6-mer frequency, TF over GST control); with ETV6 it was 1.05 fold enrichment (6-mer frequency, TF over GST control).

With TTTATG, the binding signal is 1.31 fold enrichment (6-mer frequency, TF over GST control) in the assay with ERF; 1.36 fold enrichment (6-mer frequency, TF over GST control) with ETV3L; 1.32 fold enrichment (6-mer frequency, TF over GST control) with ETS2; 1.29 fold enrichment (6-mer frequency, TF over GST control) with SPDEF; 1.32 fold enrichment (6-mer frequency, TF over GST control) with ETV7; 1.29 fold enrichment (6-mer frequency, TF over GST control) with ELF5. For the same sequence, the binding signal is 1.36 fold enrichment (6-mer frequency, TF over GST control) with ETV3 and 1.33 fold enrichment (6-mer frequency, TF over GST control) in the assay with ETV6.

Turning to ATCTAA, the binding signal with ERF is 1.2 fold enrichment (6-mer frequency, TF over GST control); with ETV3L, 1.19 fold enrichment (6-mer frequency, TF over GST control); with ETS2 it was 1.2 fold enrichment (6-mer frequency, TF over GST control); with SPDEF, 1.11 fold enrichment (6-mer frequency, TF over GST control); with ETV7 it was 1.22 fold enrichment (6-mer frequency, TF over GST control); with ELF5 it was 1.17 fold enrichment (6-mer frequency, TF over GST control). The binding signal with ETV3 is 1.24 fold enrichment (6-mer frequency, TF over GST control); in the assay with ETV6, 1.17 fold enrichment (6-mer frequency, TF over GST control).

In the case of GGCTCT, the binding signal was 1.36 fold enrichment (6-mer frequency, TF over GST control) with ERF; 1.34 fold enrichment (6-mer frequency, TF over GST control) with ETV3L; 1.2 fold enrichment (6-mer frequency, TF over GST control) with ETS2; 1.13 fold enrichment (6-mer frequency, TF over GST control) with SPDEF; 1.44 fold enrichment (6-mer frequency, TF over GST control) with ETV7; 1.15 fold enrichment (6-mer frequency, TF over GST control) with ELF5. In addition, the binding signal with ETV3 is 1.34 fold enrichment (6-mer frequency, TF over GST control); in the assay with ETV6 it was 1.3 fold enrichment (6-mer frequency, TF over GST control).

For the sequence ATGAAA, the binding signal in the assay with ERF was 1.21 fold enrichment (6-mer frequency, TF over GST control); in the assay with ETV3L it was 1.16 fold enrichment (6-mer frequency, TF over GST control); with ETS2, 1.15 fold enrichment (6-mer frequency, TF over GST control); with SPDEF, 1.06 fold enrichment (6-mer frequency, TF over GST control); with ETV7 it was 1.07 fold enrichment (6-mer frequency, TF over GST control); with ELF5 it was 1.13 fold enrichment (6-mer frequency, TF over GST control). Further, the binding signal with ETV3 is 1.1 fold enrichment (6-mer frequency, TF over GST control); with ETV6 it was 1.1 fold enrichment (6-mer frequency, TF over GST control).

Turning to ATCTGC, the binding signal in the assay with ERF is 1.31 fold enrichment (6-mer frequency, TF over GST control); with ETV3L, 1.4 fold enrichment (6-mer frequency, TF over GST control); with ETS2, 1.37 fold enrichment (6-mer frequency, TF over GST control); with SPDEF, 1.36 fold enrichment (6-mer frequency, TF over GST control); with ETV7, 1.38 fold enrichment (6-mer frequency, TF over GST control); with ELF5 it was 1.31 fold enrichment (6-mer frequency, TF over GST control). Moreover, the binding signal was 1.36 fold enrichment (6-mer frequency, TF over GST control) with ETV3 and 1.29 fold enrichment (6-mer frequency, TF over GST control) with ETV6.
